B1: ACGTTCCA (ssRNA)
RNA 1: GAGUUCUACAGUCCGACGAUCCCAACACGUUCCACACCUGGAAUUCUCGGGUGCCAA
RNA 2: UGGAGUGUGACAAUGGUGUUUG
DNA 1: GATCGTCGGACTGTAGAACTC
DNA 2: TTGGCACCCGAGAATTCCA
modifications: constant regions annealed to DNA blockers; guide miR-122 5' phosphate
B2: ACGCTCTG (ssRNA)
RNA 1: GAGUUCUACAGUCCGACGAUCCCAACACGCUCUGCACCUGGAAUUCUCGGGUGCCAA
RNA 2: UGGAGUGUGACAAUGGUGUUUG
DNA 1: GATCGTCGGACTGTAGAACTC
DNA 2: TTGGCACCCGAGAATTCCA
modifications: constant regions annealed to DNA blockers; guide miR-122 5' phosphate
B3: GTGTCTTA (ssRNA)
RNA 1: GAGUUCUACAGUCCGACGAUCCCAACGUGUCUUACACCUGGAAUUCUCGGGUGCCAA
RNA 2: UGGAGUGUGACAAUGGUGUUUG
DNA 1: GATCGTCGGACTGTAGAACTC
DNA 2: TTGGCACCCGAGAATTCCA
modifications: constant regions annealed to DNA blockers; guide miR-122 5' phosphate
B4: ATGCCCCA (ssRNA)
RNA 1: GAGUUCUACAGUCCGACGAUCCCAACAUGCCCCACACCUGGAAUUCUCGGGUGCCAA
RNA 2: UGGAGUGUGACAAUGGUGUUUG
DNA 1: GATCGTCGGACTGTAGAACTC
DNA 2: TTGGCACCCGAGAATTCCA
modifications: constant regions annealed to DNA blockers; guide miR-122 5' phosphate
B5: ACGTCTTA (ssRNA)
RNA 1: GAGUUCUACAGUCCGACGAUCCCAACACGUCUUACACCUGGAAUUCUCGGGUGCCAA
RNA 2: UGGAGUGUGACAAUGGUGUUUG
DNA 1: GATCGTCGGACTGTAGAACTC
DNA 2: TTGGCACCCGAGAATTCCA
modifications: constant regions annealed to DNA blockers; guide miR-122 5' phosphate
B6: ACACTCTG (ssRNA)
RNA 1: GAGUUCUACAGUCCGACGAUCCCAACACACUCUGCACCUGGAAUUCUCGGGUGCCAA
RNA 2: UGGAGUGUGACAAUGGUGUUUG
DNA 1: GATCGTCGGACTGTAGAACTC
DNA 2: TTGGCACCCGAGAATTCCA
modifications: constant regions annealed to DNA blockers; guide miR-122 5' phosphate
B7: ACACCTTG (ssRNA)
RNA 1: GAGUUCUACAGUCCGACGAUCCCAACACACCUUGCACCUGGAAUUCUCGGGUGCCAA
RNA 2: UGGAGUGUGACAAUGGUGUUUG
DNA 1: GATCGTCGGACTGTAGAACTC
DNA 2: TTGGCACCCGAGAATTCCA
modifications: constant regions annealed to DNA blockers; guide miR-122 5' phosphate
B8: GCGCCCCA (ssRNA)
RNA 1: GAGUUCUACAGUCCGACGAUCCCAACGCGCCCCACACCUGGAAUUCUCGGGUGCCAA
RNA 2: UGGAGUGUGACAAUGGUGUUUG
DNA 1: GATCGTCGGACTGTAGAACTC
DNA 2: TTGGCACCCGAGAATTCCA
modifications: constant regions annealed to DNA blockers; guide miR-122 5' phosphate
B9: ACGTTTTA (ssRNA)
RNA 1: GAGUUCUACAGUCCGACGAUCCCAACACGUUUUACACCUGGAAUUCUCGGGUGCCAA
RNA 2: UGGAGUGUGACAAUGGUGUUUG
DNA 1: GATCGTCGGACTGTAGAACTC
DNA 2: TTGGCACCCGAGAATTCCA
modifications: constant regions annealed to DNA blockers; guide miR-122 5' phosphate
B10: GCGCTTCA (ssRNA)
RNA 1: GAGUUCUACAGUCCGACGAUCCCAACGCGCUUCACACCUGGAAUUCUCGGGUGCCAA
RNA 2: UGGAGUGUGACAAUGGUGUUUG
DNA 1: GATCGTCGGACTGTAGAACTC
DNA 2: TTGGCACCCGAGAATTCCA
modifications: constant regions annealed to DNA blockers; guide miR-122 5' phosphate
B11: GTGCCTCA (ssRNA)
RNA 1: GAGUUCUACAGUCCGACGAUCCCAACGUGCCUCACACCUGGAAUUCUCGGGUGCCAA
RNA 2: UGGAGUGUGACAAUGGUGUUUG
DNA 1: GATCGTCGGACTGTAGAACTC
DNA 2: TTGGCACCCGAGAATTCCA
modifications: constant regions annealed to DNA blockers; guide miR-122 5' phosphate
B12: GCGCCCCG (ssRNA)
RNA 1: GAGUUCUACAGUCCGACGAUCCCAACGCGCCCCGCACCUGGAAUUCUCGGGUGCCAA
RNA 2: UGGAGUGUGACAAUGGUGUUUG
DNA 1: GATCGTCGGACTGTAGAACTC
DNA 2: TTGGCACCCGAGAATTCCA
modifications: constant regions annealed to DNA blockers; guide miR-122 5' phosphate
B13: ACGTCCTA (ssRNA)
RNA 1: GAGUUCUACAGUCCGACGAUCCCAACACGUCCUACACCUGGAAUUCUCGGGUGCCAA
RNA 2: UGGAGUGUGACAAUGGUGUUUG
DNA 1: GATCGTCGGACTGTAGAACTC
DNA 2: TTGGCACCCGAGAATTCCA
modifications: constant regions annealed to DNA blockers; guide miR-122 5' phosphate
B14: ATGTTTTA (ssRNA)
RNA 1: GAGUUCUACAGUCCGACGAUCCCAACAUGUUUUACACCUGGAAUUCUCGGGUGCCAA
RNA 2: UGGAGUGUGACAAUGGUGUUUG
DNA 1: GATCGTCGGACTGTAGAACTC
DNA 2: TTGGCACCCGAGAATTCCA
modifications: constant regions annealed to DNA blockers; guide miR-122 5' phosphate
B15: GTGTCTCA (ssRNA)
RNA 1: GAGUUCUACAGUCCGACGAUCCCAACGUGUCUCACACCUGGAAUUCUCGGGUGCCAA
RNA 2: UGGAGUGUGACAAUGGUGUUUG
DNA 1: GATCGTCGGACTGTAGAACTC
DNA 2: TTGGCACCCGAGAATTCCA
modifications: constant regions annealed to DNA blockers; guide miR-122 5' phosphate
B16: ATACTCCA (ssRNA)
RNA 1: GAGUUCUACAGUCCGACGAUCCCAACAUACUCCACACCUGGAAUUCUCGGGUGCCAA
RNA 2: UGGAGUGUGACAAUGGUGUUUG
DNA 1: GATCGTCGGACTGTAGAACTC
DNA 2: TTGGCACCCGAGAATTCCA
modifications: constant regions annealed to DNA blockers; guide miR-122 5' phosphate
B17: ACGCCCTA (ssRNA)
RNA 1: GAGUUCUACAGUCCGACGAUCCCAACACGCCCUACACCUGGAAUUCUCGGGUGCCAA
RNA 2: UGGAGUGUGACAAUGGUGUUUG
DNA 1: GATCGTCGGACTGTAGAACTC
DNA 2: TTGGCACCCGAGAATTCCA
modifications: constant regions annealed to DNA blockers; guide miR-122 5' phosphate
B18: ATATCCCA (ssRNA)
RNA 1: GAGUUCUACAGUCCGACGAUCCCAACAUAUCCCACACCUGGAAUUCUCGGGUGCCAA
RNA 2: UGGAGUGUGACAAUGGUGUUUG
DNA 1: GATCGTCGGACTGTAGAACTC
DNA 2: TTGGCACCCGAGAATTCCA
modifications: constant regions annealed to DNA blockers; guide miR-122 5' phosphate
B19: GTGCCCCA (ssRNA)
RNA 1: GAGUUCUACAGUCCGACGAUCCCAACGUGCCCCACACCUGGAAUUCUCGGGUGCCAA
RNA 2: UGGAGUGUGACAAUGGUGUUUG
DNA 1: GATCGTCGGACTGTAGAACTC
DNA 2: TTGGCACCCGAGAATTCCA
modifications: constant regions annealed to DNA blockers; guide miR-122 5' phosphate
B20: GTGCTCTG (ssRNA)
RNA 1: GAGUUCUACAGUCCGACGAUCCCAACGUGCUCUGCACCUGGAAUUCUCGGGUGCCAA
RNA 2: UGGAGUGUGACAAUGGUGUUUG
DNA 1: GATCGTCGGACTGTAGAACTC
DNA 2: TTGGCACCCGAGAATTCCA
modifications: constant regions annealed to DNA blockers; guide miR-122 5' phosphate

Target: AGO2 WT (phosphosite mutant background) (Homo sapiens, UniProt Q9UKV8 1-859, S387D;S824A;S828D;S831D;S834A)
Sequence (Q9UKV8 whole entry S387D/S824A/S828D/S831D/S834A): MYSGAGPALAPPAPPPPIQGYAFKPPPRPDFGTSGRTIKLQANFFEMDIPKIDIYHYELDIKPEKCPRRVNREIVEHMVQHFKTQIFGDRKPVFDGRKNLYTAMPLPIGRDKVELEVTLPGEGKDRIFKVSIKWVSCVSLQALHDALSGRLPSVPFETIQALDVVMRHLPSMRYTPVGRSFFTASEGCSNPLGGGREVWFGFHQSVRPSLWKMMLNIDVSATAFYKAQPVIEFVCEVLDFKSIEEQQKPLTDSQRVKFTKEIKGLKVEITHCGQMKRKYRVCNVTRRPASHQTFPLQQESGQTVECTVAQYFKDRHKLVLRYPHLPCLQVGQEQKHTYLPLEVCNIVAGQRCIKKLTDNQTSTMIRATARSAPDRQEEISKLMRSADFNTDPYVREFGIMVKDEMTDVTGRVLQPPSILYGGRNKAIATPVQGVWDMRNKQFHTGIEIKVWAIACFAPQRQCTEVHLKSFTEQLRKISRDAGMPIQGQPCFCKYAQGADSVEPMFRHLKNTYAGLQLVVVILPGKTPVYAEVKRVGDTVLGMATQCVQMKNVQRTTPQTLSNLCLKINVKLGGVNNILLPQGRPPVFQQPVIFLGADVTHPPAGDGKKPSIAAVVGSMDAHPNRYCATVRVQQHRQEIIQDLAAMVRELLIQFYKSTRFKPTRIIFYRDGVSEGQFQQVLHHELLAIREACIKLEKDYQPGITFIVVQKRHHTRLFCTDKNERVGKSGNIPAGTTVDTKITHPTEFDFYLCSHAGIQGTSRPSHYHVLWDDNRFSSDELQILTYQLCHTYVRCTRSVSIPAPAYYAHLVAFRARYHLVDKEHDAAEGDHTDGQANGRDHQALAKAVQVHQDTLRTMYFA
Test: RNA Bind-n-Seq (nitrocellulose filter binding and sequencing); miR-122 guide loaded in AGO2; 60 min incubation; 30 mM Tris pH 8.0, 100 mM potassium acetate, 2 mM magnesium acetate, 0.5 mM TCEP, 0.005% NP-40, 0.01 mg/ml yeast tRNA; 3 nM AGO2-miR-122, 100 nM RNA library; 60; high values mean tight binding
Conditions: protein: recombinant; tags: His6 (N-terminal, pFastBac HTA)
In short: (§1)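 His-tagged AGO2 was expressed in Sf9 insect cells by baculovirus, loaded with a synthetic guide RNA, and purified by Ni-NTA and a biotinylated capture oligo. Bound RNA was extracted, reverse-transcribed, barcode-amplified and Illumina-sequenced. Fold enrichment is each sequence's read fraction divided by its input-library read fraction.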

Binder | binding signal
B1 | 0.137 fold enrichment over input
B2 | 0.132 fold enrichment over input
B5 | 0.13 fold enrichment over input
B6 | 0.933 fold enrichment over input
B10 | 0.123 fold enrichment over input
B11 | 0.122 fold enrichment over input
B12 | 0.12 fold enrichment over input
B14 | 0.12 fold enrichment over input
B15 | 0.126 fold enrichment over input
B16 | 1.32 fold enrichment over input
B19 | 0.123 fold enrichment over input
B20 | 0.123 fold enrichment over input

Target: AGO2 L192P (Homo sapiens, UniProt Q9UKV8 1-859, L192P;S387D;S824A;S828D;S831D;S834A)
Sequence (Q9UKV8 whole entry L192P/S387D/S824A/S828D/S831D/S834A): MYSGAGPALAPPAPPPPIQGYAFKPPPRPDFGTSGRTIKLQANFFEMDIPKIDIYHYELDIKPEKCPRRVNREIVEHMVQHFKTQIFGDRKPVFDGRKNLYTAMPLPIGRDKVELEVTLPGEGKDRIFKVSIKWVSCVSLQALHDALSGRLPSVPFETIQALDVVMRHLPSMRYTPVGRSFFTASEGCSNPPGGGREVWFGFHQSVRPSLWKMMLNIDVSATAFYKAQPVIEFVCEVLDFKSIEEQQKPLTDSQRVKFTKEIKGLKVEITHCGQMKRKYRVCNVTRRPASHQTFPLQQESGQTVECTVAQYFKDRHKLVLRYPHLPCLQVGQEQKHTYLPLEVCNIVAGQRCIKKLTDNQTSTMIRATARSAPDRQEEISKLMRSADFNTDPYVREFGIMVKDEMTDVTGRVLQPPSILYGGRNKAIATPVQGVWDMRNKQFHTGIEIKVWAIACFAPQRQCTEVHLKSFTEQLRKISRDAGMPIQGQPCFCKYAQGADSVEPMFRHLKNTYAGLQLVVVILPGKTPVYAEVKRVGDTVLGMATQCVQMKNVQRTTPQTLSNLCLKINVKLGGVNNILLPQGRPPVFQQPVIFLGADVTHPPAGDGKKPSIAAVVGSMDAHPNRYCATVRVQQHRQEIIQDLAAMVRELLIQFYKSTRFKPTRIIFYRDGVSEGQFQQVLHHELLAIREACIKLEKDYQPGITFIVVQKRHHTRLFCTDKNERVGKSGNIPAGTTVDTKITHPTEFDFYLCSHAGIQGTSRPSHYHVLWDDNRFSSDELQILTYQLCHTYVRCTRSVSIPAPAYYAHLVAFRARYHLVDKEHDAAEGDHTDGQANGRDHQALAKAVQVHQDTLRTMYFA
Test: as above
Conditions: protein: recombinant; tags: His6 (N-terminal, pFastBac HTA)
In short: as §1

Binder | binding signal
B1 | 0.603 fold enrichment over input
B2 | 0.394 fold enrichment over input
B3 | 0.461 fold enrichment over input
B4 | 0.494 fold enrichment over input
B5 | 0.525 fold enrichment over input
B6 | 0.807 fold enrichment over input
B7 | 0.422 fold enrichment over input
B8 | 0.498 fold enrichment over input
B9 | 0.447 fold enrichment over input
B10 | 0.498 fold enrichment over input
B11 | 0.533 fold enrichment over input
B12 | 0.438 fold enrichment over input
B13 | 0.475 fold enrichment over input
B14 | 0.492 fold enrichment over input
B15 | 0.486 fold enrichment over input
B16 | 4.64 fold enrichment over input
B17 | 0.505 fold enrichment over input
B18 | 0.464 fold enrichment over input
B19 | 0.464 fold enrichment over input
B20 | 0.483 fold enrichment over input

Target: AGO2 A367P (Homo sapiens, UniProt Q9UKV8 1-859, A367P;S387D;S824A;S828D;S831D;S834A)
Sequence (Q9UKV8 whole entry A367P/S387D/S824A/S828D/S831D/S834A): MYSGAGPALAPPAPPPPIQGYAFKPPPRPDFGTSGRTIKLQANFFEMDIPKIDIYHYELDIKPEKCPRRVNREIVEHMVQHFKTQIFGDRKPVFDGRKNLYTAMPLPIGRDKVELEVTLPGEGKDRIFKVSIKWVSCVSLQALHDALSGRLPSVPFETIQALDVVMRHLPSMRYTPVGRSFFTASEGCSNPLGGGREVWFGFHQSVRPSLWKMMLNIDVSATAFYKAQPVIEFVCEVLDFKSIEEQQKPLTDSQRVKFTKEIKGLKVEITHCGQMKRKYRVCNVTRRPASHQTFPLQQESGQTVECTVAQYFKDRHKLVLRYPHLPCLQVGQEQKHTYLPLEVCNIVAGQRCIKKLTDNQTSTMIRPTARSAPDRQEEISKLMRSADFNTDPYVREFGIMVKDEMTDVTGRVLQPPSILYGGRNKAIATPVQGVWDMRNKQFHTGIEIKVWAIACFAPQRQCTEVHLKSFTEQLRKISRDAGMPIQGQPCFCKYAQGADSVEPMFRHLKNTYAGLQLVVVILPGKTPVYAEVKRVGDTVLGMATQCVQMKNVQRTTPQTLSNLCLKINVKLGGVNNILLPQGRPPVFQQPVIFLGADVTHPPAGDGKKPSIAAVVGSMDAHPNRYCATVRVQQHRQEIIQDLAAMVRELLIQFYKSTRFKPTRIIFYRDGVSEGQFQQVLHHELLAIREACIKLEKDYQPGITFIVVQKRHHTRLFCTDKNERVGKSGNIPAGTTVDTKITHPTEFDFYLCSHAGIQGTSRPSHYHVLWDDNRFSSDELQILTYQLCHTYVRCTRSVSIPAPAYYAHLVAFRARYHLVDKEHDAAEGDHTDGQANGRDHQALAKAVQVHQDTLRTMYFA
Test: as above
Conditions: protein: recombinant; tags: His6 (N-terminal, pFastBac HTA)
In short: as §1

Binder | binding signal
B1 | 0.333 fold enrichment over input
B2 | 0.169 fold enrichment over input
B3 | 0.173 fold enrichment over input
B4 | 0.191 fold enrichment over input
B5 | 0.269 fold enrichment over input
B6 | 0.794 fold enrichment over input
B7 | 0.169 fold enrichment over input
B8 | 0.192 fold enrichment over input
B9 | 0.21 fold enrichment over input
B10 | 0.238 fold enrichment over input
B11 | 0.232 fold enrichment over input
B12 | 0.18 fold enrichment over input
B13 | 0.205 fold enrichment over input
B14 | 0.247 fold enrichment over input
B15 | 0.222 fold enrichment over input
B16 | 6.04 fold enrichment over input
B17 | 0.194 fold enrichment over input
B18 | 0.195 fold enrichment over input
B19 | 0.227 fold enrichment over input
B20 | 0.182 fold enrichment over input

Target: AGO2 T357M (Homo sapiens, UniProt Q9UKV8 1-859, T357M;S387D;S824A;S828D;S831D;S834A)
Sequence (Q9UKV8 whole entry T357M/S387D/S824A/S828D/S831D/S834A): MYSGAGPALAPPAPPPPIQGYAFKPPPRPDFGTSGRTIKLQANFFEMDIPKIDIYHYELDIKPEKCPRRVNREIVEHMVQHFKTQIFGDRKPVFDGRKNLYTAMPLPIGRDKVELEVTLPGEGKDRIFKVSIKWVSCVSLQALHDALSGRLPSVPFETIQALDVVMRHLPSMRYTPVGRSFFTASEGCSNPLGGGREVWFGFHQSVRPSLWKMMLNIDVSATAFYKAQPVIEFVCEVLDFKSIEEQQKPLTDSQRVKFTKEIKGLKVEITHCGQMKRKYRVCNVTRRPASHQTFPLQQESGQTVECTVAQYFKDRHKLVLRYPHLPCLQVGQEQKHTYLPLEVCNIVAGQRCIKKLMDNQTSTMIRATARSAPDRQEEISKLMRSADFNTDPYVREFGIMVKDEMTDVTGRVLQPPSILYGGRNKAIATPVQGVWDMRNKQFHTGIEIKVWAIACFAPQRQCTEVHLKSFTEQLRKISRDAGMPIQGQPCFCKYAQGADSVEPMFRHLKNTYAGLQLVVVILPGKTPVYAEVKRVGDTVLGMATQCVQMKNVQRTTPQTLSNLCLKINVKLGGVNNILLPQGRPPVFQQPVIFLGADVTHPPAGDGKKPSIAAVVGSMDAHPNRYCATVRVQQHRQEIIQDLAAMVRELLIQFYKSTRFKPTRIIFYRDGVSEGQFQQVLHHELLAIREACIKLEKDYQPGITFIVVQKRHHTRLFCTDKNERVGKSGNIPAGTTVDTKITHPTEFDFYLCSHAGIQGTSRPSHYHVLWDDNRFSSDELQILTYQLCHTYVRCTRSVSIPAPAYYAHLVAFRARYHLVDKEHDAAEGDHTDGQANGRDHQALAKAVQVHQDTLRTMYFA
Test: as above
Conditions: protein: recombinant; tags: His6 (N-terminal, pFastBac HTA)
In short: as §1

Binder | binding signal
B1 | 0.66 fold enrichment over input
B2 | 0.539 fold enrichment over input
B3 | 0.599 fold enrichment over input
B4 | 0.652 fold enrichment over input
B5 | 0.643 fold enrichment over input
B6 | 0.868 fold enrichment over input
B7 | 0.452 fold enrichment over input
B8 | 0.741 fold enrichment over input
B9 | 0.571 fold enrichment over input
B10 | 0.703 fold enrichment over input
B11 | 0.687 fold enrichment over input
B12 | 0.745 fold enrichment over input
B13 | 0.603 fold enrichment over input
B14 | 0.607 fold enrichment over input
B15 | 0.585 fold enrichment over input
B16 | 1.16 fold enrichment over input
B17 | 0.681 fold enrichment over input
B18 | 0.568 fold enrichment over input
B19 | 0.677 fold enrichment over input
B20 | 0.67 fold enrichment over input

Target: AGO2 F182del (Homo sapiens, UniProt Q9UKV8 1-859, S387D;S824A;S828D;S831D;S834A;del182-182)
Sequence (Q9UKV8 other isoform, or with tags, fused parts or gaps S387D;S824A;S828D;S831D;S834A;del182-182): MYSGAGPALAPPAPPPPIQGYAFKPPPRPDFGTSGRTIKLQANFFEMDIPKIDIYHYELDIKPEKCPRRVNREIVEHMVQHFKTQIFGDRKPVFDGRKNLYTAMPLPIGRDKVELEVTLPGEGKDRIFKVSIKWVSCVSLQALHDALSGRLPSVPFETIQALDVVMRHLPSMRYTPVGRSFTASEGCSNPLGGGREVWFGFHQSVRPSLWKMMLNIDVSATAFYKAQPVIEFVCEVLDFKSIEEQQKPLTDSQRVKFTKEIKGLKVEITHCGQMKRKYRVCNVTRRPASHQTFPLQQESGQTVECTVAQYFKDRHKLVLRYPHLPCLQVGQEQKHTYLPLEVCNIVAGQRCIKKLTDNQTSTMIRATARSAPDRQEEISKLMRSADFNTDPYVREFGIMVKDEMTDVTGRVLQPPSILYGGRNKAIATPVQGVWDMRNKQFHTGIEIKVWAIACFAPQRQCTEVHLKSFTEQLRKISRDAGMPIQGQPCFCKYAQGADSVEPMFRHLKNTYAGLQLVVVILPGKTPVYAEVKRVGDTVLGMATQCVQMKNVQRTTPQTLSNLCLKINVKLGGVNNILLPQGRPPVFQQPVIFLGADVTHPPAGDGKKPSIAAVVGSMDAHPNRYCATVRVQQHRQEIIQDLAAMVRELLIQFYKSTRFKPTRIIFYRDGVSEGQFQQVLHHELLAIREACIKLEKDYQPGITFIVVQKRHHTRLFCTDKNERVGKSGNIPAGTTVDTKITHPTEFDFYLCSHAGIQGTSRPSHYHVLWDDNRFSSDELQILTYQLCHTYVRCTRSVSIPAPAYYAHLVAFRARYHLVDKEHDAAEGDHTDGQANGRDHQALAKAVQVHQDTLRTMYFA
Test: as above
Conditions: protein: recombinant; tags: His6 (N-terminal, pFastBac HTA)
In short: as §1

Binder | binding signal
B1 | 0.976 fold enrichment over input
B2 | 0.149 fold enrichment over input
B4 | 0.191 fold enrichment over input
B5 | 0.333 fold enrichment over input
B6 | 2.4 fold enrichment over input
B7 | 0.318 fold enrichment over input
B9 | 0.204 fold enrichment over input
B10 | 0.289 fold enrichment over input
B11 | 0.326 fold enrichment over input
B13 | 0.187 fold enrichment over input
B14 | 0.21 fold enrichment over input
B15 | 0.387 fold enrichment over input
B16 | 8.59 fold enrichment over input
B18 | 0.249 fold enrichment over input
B19 | 0.158 fold enrichment over input
